Results filed as inconclusive are left out. The source made the active and inactive calls.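 The calls were made as follows, unless noted: active = normalized viability below 100% at a tested concentration; inactive = the rest.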
What was measured:
[1] = growth inhibition of DIPG glioma cells, dose response, cell-based, SU-DIPG-XVII, MIPE5.0, CellTiter-Glo, qHTS (AID 1347060; cut-off not given, nearly all actives have AC50 up to about 26 µM;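 also: cells exposed to compound for 48 hours before viability readout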); conditions: SU-DIPG-XVII viability, CellTiter-Glo ATP luminescence
[2] = growth inhibition of DIPG glioma cells, dose response, cell-based, SU-DIPG-XIII, MIPE4.0, CellTiter-Glo, qHTS (AID 1347061; cut-off not given, nearly all actives have AC50 up to about 37 µM;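 also: cells exposed to compound for 48 hours before readout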); conditions: SU-DIPG-XIII viability, CellTiter-Glo ATP luminescence
[3] = growth inhibition of DIPG glioma cells, dose response, cell-based, JHH-DIPG-1, MIPE4.0, CellTiter-Glo, qHTS (AID 1347062; cut-off not given, nearly all actives have AC50 up to about 27 µM;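 also: cells exposed to compound for two days before readout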); conditions: JHH-DIPG-1 viability, CellTiter-Glo ATP luminescence
[4] = growth inhibition of DIPG glioma cells, dose response, cell-based, SU-DIPG-IV, MIPE4.0, CellTiter-Glo, qHTS (AID 1347063; cut-off not given, nearly all actives have AC50 up to about 30 µM;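 also: compound exposure lasted 48 hours before the viability readout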); conditions: SU-DIPG-IV viability, CellTiter-Glo ATP luminescence
[5] = viability loss in pontine glioma line – cell-based, SU-DIPG-XXV, MIPE5.0, CellTiter-Glo, qHTS, dose response (AID 1347065; cut-off not given, nearly all actives have AC50 up to about 26 µM;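 also: cells exposed to compound for 48 hours before ATP readout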); conditions: CellTiter-Glo ATP luminescence
[6] = SU-DIPG-VI glioma cell viability, MIPE4.0 library, CellTiter-Glo luminescence, qHTS (AID 1347066; cut-off not given, nearly all actives have AC50 up to about 30 µM;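 also: cells exposed to compound for 48 hours before readout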); conditions: CellTiter-Glo ATP luminescence
[7] = modifiers of HSF1 nuclear foci, imaging, Selleck Cancer Library (AID 1347162; in the data active = plate-normalised HSF1 focus index below about 0.46); conditions: human cells, at 10 µM; SSMD: measured here: HSF1 foci SSMD mean; cell count: measured here: cell number; plate-normalised HSF1 focus index: stronger effect = lower value
[8] = ovarian cancer cell viability with rucaparib, profiling panel, oncology-focused library, rucaparib conditional (AID 1508598); conditions: patient-derived ovarian cancer cells, CellTiter-Glo viability, 144 h, stronger effect = lower value
[9] = sensitizers of A549 cells to miR-34 induction, primary screen, imaging, A549 dox-inducible miR-34, nuclei and caspase counts (AID 1347080;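 active = compounds whose cell count with miR-34 switched on is under 0.7 times the count with it off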); conditions: A549 miR-34 inducible, Hoechst nuclei count, 48 h
[10] = at 0.000305 µM, OCI-C5x cells, with rucaparib 10 µM, 100% = cells with rucaparib alone
[11] = at 0.000305 µM, OCI-C5x cells, without rucaparib
[12] = at 0.000305 µM, OCI-P5x cells, with rucaparib 20 µM, 100% = cells with rucaparib alone
[13] = at 0.000305 µM, OCI-P5x cells, without rucaparib
[14] = at 0.00122 µM, OCI-C5x cells, with rucaparib 10 µM, 100% = cells with rucaparib alone
[15] = at 0.00122 µM, OCI-C5x cells, without rucaparib
[16] = at 0.00122 µM, OCI-P5x cells, with rucaparib 20 µM, 100% = cells with rucaparib alone
[17] = at 0.00122 µM, OCI-P5x cells, without rucaparib
[18] = at 0.00488 µM, OCI-C5x cells, with rucaparib 10 µM, 100% = cells with rucaparib alone
[19] = at 0.00488 µM, OCI-C5x cells, without rucaparib
[20] = at 0.00488 µM, OCI-P5x cells, with rucaparib 20 µM, 100% = cells with rucaparib alone
[21] = at 0.00488 µM, OCI-P5x cells, without rucaparib
[22] = at 0.0195 µM, OCI-C5x cells, with rucaparib 10 µM, 100% = cells with rucaparib alone
[23] = at 0.0195 µM, OCI-C5x cells, without rucaparib
[24] = at 0.0195 µM, OCI-P5x cells, with rucaparib 20 µM, 100% = cells with rucaparib alone
[25] = at 0.0195 µM, OCI-P5x cells, without rucaparib
[26] = at 0.0781 µM, OCI-C5x cells, with rucaparib 10 µM, 100% = cells with rucaparib alone
[27] = at 0.0781 µM, OCI-C5x cells, without rucaparib
[28] = at 0.0781 µM, OCI-P5x cells, with rucaparib 20 µM, 100% = cells with rucaparib alone
[29] = at 0.0781 µM, OCI-P5x cells, without rucaparib
[30] = at 0.313 µM, OCI-C5x cells, with rucaparib 10 µM, 100% = cells with rucaparib alone
[31] = at 0.313 µM, OCI-C5x cells, without rucaparib
[32] = at 0.313 µM, OCI-P5x cells, with rucaparib 20 µM, 100% = cells with rucaparib alone
[33] = at 0.313 µM, OCI-P5x cells, without rucaparib
[34] = at 1.25 µM, OCI-C5x cells, with rucaparib 10 µM, 100% = cells with rucaparib alone
[35] = at 1.25 µM, OCI-C5x cells, without rucaparib
[36] = at 1.25 µM, OCI-P5x cells, with rucaparib 20 µM, 100% = cells with rucaparib alone
[37] = at 1.25 µM, OCI-P5x cells, without rucaparib
[38] = at 5 µM, OCI-C5x cells, with rucaparib 10 µM, 100% = cells with rucaparib alone
[39] = at 5 µM, OCI-C5x cells, without rucaparib
[40] = at 5 µM, OCI-P5x cells, with rucaparib 20 µM, 100% = cells with rucaparib alone
[41] = at 5 µM, OCI-P5x cells, without rucaparib

CCN1CCN(Cc2ccc(-c3cc4c(N[C@H](C)c5ccccc5)ncnc4[nH]3)cc2)CC1
1.68: SSMD [7]
inactive: plate-normalised HSF1 focus index [7] 1.06 | viability [8, 10] 113% | viability [8, 11] 121% | viability [8, 13] 117% | viability [8, 14] 110% | viability [8, 15] 123% | viability [8, 17] 120% | viability [8, 18] 110% | viability [8, 19] 127% | viability [8, 20] 108% | viability [8, 21] 118% | viability [8, 22] 109% | viability [8, 23] 124% | viability [8, 25] 115% | viability [8, 26] 106% | viability [8, 27] 129% | viability [8, 28] 102% | viability [8, 29] 123% | viability [8, 30] 119% | viability [8, 31] 146% | viability [8, 33] 112% | viability [8, 35] 114% | viability [8, 37] 118% | viability [8, 39] 117% | viability [8, 41] 105%
7280: cell count [7]
active: AC50 [1] 14.8 µM | AC50 [2] 5.26 µM | AC50 [3] 13.2 µM | AC50 [4] 0.0469 µM | AC50 [5] 18.6 µM | AC50 [6] 23.5 µM | viability [8, 12] 97.2% | viability [8, 16] 100% | viability [8, 24] 98% | viability [8, 32] 98.7% | viability [8, 34] 96.1% | viability [8, 36] 90.3% | viability [8, 38] 70.8% | viability [8, 40] 64.4%

CC(C)[C@H](C(=O)Nc1ccc(C(=O)NO)cc1)c1ccccc1
inactive: fold change ([9]; stronger effect = lower value, cell number ratio, induced over uninduced) 0.834 | plate-normalised HSF1 focus index [7] 0.833 | viability [8, 10] 112% | viability [8, 11] 136% | viability [8, 12] 105% | viability [8, 13] 114% | viability [8, 14] 116% | viability [8, 15] 139% | viability [8, 16] 102% | viability [8, 17] 116% | viability [8, 18] 104% | viability [8, 19] 135% | viability [8, 21] 107% | viability [8, 22] 101% | viability [8, 23] 139% | viability [8, 25] 110% | viability [8, 27] 145%
1610: cell count ([9]; measured here: total cells with miR-34 induction, stronger effect = lower value)
active: AC50 [1] 1.86 µM | AC50 [2] 3.72 µM | AC50 [3] 1.87 µM | AC50 [4] 2.35 µM | AC50 [5] 1.32 µM | AC50 [6] 0.833 µM | viability [8, 20] 87.9% | viability [8, 24] 89.2% | viability [8, 26] 99.7% | viability [8, 28] 82.7% | viability [8, 29] 92.5% | viability [8, 30] 46.8% | viability [8, 31] 41.1% | viability [8, 32] 49.2% | viability [8, 33] 66.8% | viability [8, 34] 10.3% | viability [8, 35] 11% | viability [8, 36] 31.4% | viability [8, 37] 39.9% | viability [8, 38] 5.04% | viability [8, 39] 5.5% | viability [8, 40] 2.82% | viability [8, 41] 3.14%
1930: cell count ([9]; measured here: total cells without miR-34 induction)
7300: cell count [7]
-4.69: SSMD [7]
1.7: fold change ([9]; measured here: relative caspase fold change +Dox/-Dox)

From PubChem BioAssay
